From PubChem
aSyn rescue – qHTS of alpha-syn Inhibitors; Yeast expressing alpha-synuclein, growth rescue, BacTiter-Glo, 24 h; Potency, µM (titrated, usually from 46.1 µM), inactives show at the top dose growth rescue (activation), most hits filed as activators; 370,000 tested, 0.14% active; AID 652106, 2013; also: potency is read from the fitted curve at half-maximal effect; % of control where 0% means no effect; nearly all actives have a fitted effect of over 65% in size
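Screening used galactose-induced yeast with toxic alpha-synuclein levels, exposed to compound for 24 hr at 30 deg C. Cell growth, read with BacTiter-Glo luminescence, gave the measured signal.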
TDP-43 yeast inh – qHTS of TDP-43 Inhibitors | TDP-43 expressing yeast growth rescue, BacTiter-Glo, 24 h | Potency, µM (titrated, usually from 46.1 µM), inactives show top-dose growth rescue (activation), usual class: activators | 410,000 tested, 1.8% active; also: potency is read from the fitted curve at half-maximal effect; % of control where 0% means no effect; nearly all actives have a fitted effect of over 50% in size
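Luminescence from BacTiter-Glo reports growth of TDP-43-expressing yeast after 24 hr at 30 deg C with compound. Cells were raffinose-pregrown to mid-log, then seeded in galactose medium at OD600=0.02.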
Akt phos inh – HTS Assay for Inhibitors of Akt Phophorylation: Primary Screen; Neuro2A IGF-stimulated pAkt S473 HTRF, 20 min; active compounds read low; 360,000 tested, 0.32% active; AID 651550, 2012; activity change, % for hits at 50 µM; in the data active = activity change below about -80%; inconclusive = mostly about -51% to -80%; also: % is scaled to controls: 0 for no effect and ±100 for the full control effect
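Neuro2A cells (4,500/well, DMEM with 0.5% FBS) were treated with compound at a single 50 µM final concentration, stimulated with 6 nM IGF for 20 min at 37 °C, and lysed. Phospho-Akt Ser473 was read by HTRF as 665/615 ratio ×10^4.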
Abeta yeast res – qHTS for compounds that reverse cellular toxicity of Amyloid beta (A-beta) peptide in yeast: Primary Screen | 410,000 tested, 0.063% active | yeast expressing A-beta42, growth rescue, OD600, 48 h; response scale: 0% DMSO, 100% iron-clioquinol control | AID 1347071, 2019 | Potency, µM (doses to about 46.1 µM), hits mostly activators; also: potency is read from the fitted curve at half-maximal effect; nearly all actives have a fitted effect of over 55% in size
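Yeast A-beta toxicity model in growth medium with pinned compounds, 48 h at 30 C; growth read as absorbance at 600 nm. Normalized to FeCl3/clioquinol equimolar mix (positive) and DMSO (negative).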
FUS yeast rescue – qHTS for Suppressors of FUS Proteinopathy: Primary screen using FUS-linked yeast assay; S. cerevisiae FUS-expressing, growth rescue, OD600, 24 h; Potency, µM (highest dose often 76.6 µM), actives largely listed as activators; 390,000 tested, 0.24% active; AID 1347120, 2019;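 also: potency is read from the fitted curve at half-maximal effect; plate controls were DMSO vehicle for no effect and reference control for full effect; nearly all actives have a fitted effect of over 55% in size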
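Yeast expressing FUS under galactose induction, OD 0.005 in 2% galactose medium; compounds in a dilution series, 24 h at 30C. Growth rescue by absorbance at 600 nm; CP55940 positive control, DMSO negative.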
An asterisk follows results filed as active; i = inactive; ? = inconclusive; / = no result shown; [ ] = dose if it differs, or a comment. An excerpt weighted towards active compounds, which were near 2.3% of everything screened. Unless noted, calls follow the shape of the dose curve; as a rule, active = well fitted curve in the direction sought with a large enough effect; inconclusive = small, poorly fitted or top-dose-only effect, or another doubt; inactive = no such curve, though single readings can be large; an effect the other way counts as inactive or inconclusive.

SMILES	aSyn rescue	TDP-43 yeast inh	Akt phos inh	Abeta yeast res	FUS yeast rescue
CC(C)N(Cc1nc(-c2ccc(Cl)cc2)no1)C(=O)c1ccc(C(C)(C)C)cc1	/	13%	/	i	i
CCc1nnc(SCC(=O)Nc2cc(Cl)c(OC)cc2OC)c2cc3oc(C)cc3n12	/	2%	/	i	i
CCOc1cc(/C=C2\C(=O)ON=C2c2ccccc2)ccc1OC	15%	13µM*	i	i	i
COc1ccc(-c2nc3ccc(Br)cn3c2Cc2cccc(F)c2)cc1OC	26%	14µM*	i	i	i
CCC(=O)NC(c1cccs1)c1cc(Cl)c2cccnc2c1O (centres undefined)	17%	6%	i	i	i
Cc1cccc(N2CCN(C(=O)Cn3nc(Cc4cccnc4)c4ccccc4c3=O)CC2)c1C	/	3%	/	i	i
COc1ccc(C2C=C(c3ccc(C)cc3)Nc3c(C(=O)Nc4ccccc4)cnn32)cc1 (centres undefined)	/	?	/	i	i
Cn1ccc2c(-c3ccc(CO)cc3)cc3c(c21)C1CCC3C1 (centres undefined)	14%	35µM*	i	i	?
Cc1ccccc1NC(=S)c1nc2ccccc2[nH]1	15%	18µM*	i	?	i
COc1ccccc1C(=O)OCn1nnc2ccccc2c1=O	2%	22%	i	i	i
COc1ccc(NC(=O)C(=O)NCCc2csc(-c3ccc(Cl)cc3)n2)cc1	/	10%	/	i	i
Cc1ccc(-c2nc3ccc(Cl)cn3c2Cc2cccc(F)c2)cc1	?	14µM*	i	i	i
Cc1nc([N+](=O)[O-])c(Br)n1CC(=O)c1ccc(Br)cc1	7%	11µM*	i	i	i
O=C(Nc1cccs1)Nc1ccccc1Cl	-11%	12%	i	i	i
CC(C)(C)C(=O)Nc1ccc2c(c1)C(=O)C(=O)c1ccccc1-2	-7%	/	/	/	/
Oc1ccccc1-c1nc(N2CCCC2)c2ccccc2n1	-4%	18%	-145%*	i	i
Cc1ccc(S(=O)(=O)c2cn(C)c3cc(N4CCCCCC4)c(F)cc3c2=O)cc1	/	19%	/	i	i
Cc1cnc(C(=O)Nc2cccc3cccnc23)cn1	-4%	?	-109%*	i	i
CCOC(=O)c1ccc(NS(=O)(=O)c2ccc(SC)cc2)cc1	20%	?	i	i	?
Cc1ccc(NC(=O)Nc2cn(C)c(=O)c3ccccc23)c(Cl)c1	/	?	/	i	i
COc1ccc(-c2cnc(C)o2)cc1S(=O)(=O)Nc1c(C)cc(C)cc1C	/	25µM*	/	i	i
C[C@]12CC[C@H](O)CC1=CCC1C2CC[C@@]2(C)C1CC[C@@H]2NCc1ccccc1 (some centres undefined)	1%	1.1µM*	i	i	i
CCOc1ccc(C(=O)c2cn(CC(=O)Nc3ccc(C)c(C)c3)c3ccc(OCC)cc3c2=O)cc1	/	6%	/	i	i
CCc1cccc(C)c1NC(=O)COCc1cc(-c2ccc3c(c2)OCO3)on1	/	17%	/	i	i
CO/N=C(\c1nonc1N)N1CCN(c2ccc([N+](=O)[O-])cc2Cl)CC1	21%	28%	i	i	i
SMILES	aSyn rescue	TDP-43 yeast inh	Akt phos inh	Abeta yeast res	FUS yeast rescue
CCOC(=O)c1ccc(Oc2nc(N(C)C)nc(N(C)C)n2)cc1	3%	19%	i	i	i
O=C(Oc1ccc(C(=S)N2CCOCC2)cc1)c1cc([N+](=O)[O-])cc([N+](=O)[O-])c1	2%	-9%	i	i	i
COCCNC(=O)c1cnn2c(C(F)F)cc(-c3ccc(C)cc3)nc12	0%	0%	i	i	i
COc1cccc(OC)c1C(=O)NCCc1csc(-c2ccc(Cl)cc2)n1	/	22µM*	/	i	i
CCn1cc(/C=C/C(=O)NCc2c(C)nn(C)c2C)cn1	1%	-29%	-107%*	i	i
COc1ccc(C(=O)Nc2ccccc2-c2nc(-c3ccc(OC)cc3)no2)cc1	/	0%[9.22 µM]	/	i	i
Nc1n[nH]c(N)c1N=Nc1ccc(Cl)cc1	-2%	7%	i	i	/
CCN(CC)CC(=O)Nc1ccc(C)cc1C(=O)c1ccccc1	4%	6%	i	i	i
CCCCn1c(=O)c(-c2ccccc2)c(O)c2ccccc21	0%	18µM*	i	i	i
COc1ccc2cc3cc(C(=O)N4CCN(c5cccc(Cl)c5)CC4)sc3nc2c1	/	-2%	/	i	i
O=C1NC2(CCc3ccccc3C2)C(=O)N1CCOc1cccc(Cl)c1 (centres undefined)	15%	20µM*	i	?	i
Cn1ccc2c(-c3ccc(C(=O)O)cc3)cc3c(c21)C1CCC3O1 (centres undefined)	3%	22µM*	i	i	i
O=C(CSc1nc2c([nH]c3ccccc32)c(=O)n1-c1cccc(Cl)c1)NCC1CCCO1 (centres undefined)	-2%	-1%	/	i	i
Cc1nonc1NC(=O)c1ccc(Cl)c(S(=O)(=O)N2CCCCC2)c1	8%	4%	-98%*	i	i
Cc1cc(C)n2nc(-c3cccc(Br)c3)cc2n1	5%	11µM*	i	i	i
Clc1ccc(-c2noc3ncnc(NC4CCCCC4)c23)cc1	/	35µM*	/	i	i
CC1CCc2c(sc(N)c2C(N)=O)C1 (centres undefined)	15%	-16%	i	i	32µM*
COc1ccc(-c2csc(C)n2)cc1Br	1%	11µM*	i	i	i
CCN(C(=O)CSc1nc2n[nH]c(C)c2c(=N)n1-c1cccc(OC)c1)c1cccc(C)c1	/	21%	/	i	?
Cc1cc(C)c(NC(=O)CSc2cn(CC(=O)N3CCOCC3)c3ccccc23)c(C)c1	/	17%	/	i	i
CCC(C)(C(=O)NC1CCCCC1)N(C(=O)CNC(C)=O)c1c(C)n(C)n(-c2ccccc2)c1=O (centres undefined)	-6%	-6%	-131%*	i	i
CC1CCN(S(=O)(=O)c2ccc3c(c2)N(CC(=O)NC(C)(C)C)C(=O)CS3)CC1	/	16%	/	i	i
COc1ccc(N2C(=O)CC(N3CCC(O)(c4ccc(Br)cc4)CC3)C2=O)cc1 (centres undefined)	9%	20µM*	i	i	i
O=c1[nH]c(=S)[nH]c2n[nH]nc12	0%	/	/	/	/
COC(=O)[C@@]12CCCN1[C@H](c1ccc(-c3ccc(Cl)c(Cl)c3)c(OC)c1)[C@H]1C(=O)N(C)C(=O)[C@H]12	-7%	?	i	i	35µM*
CSc1nc(N)n2nc(C)cc2n1	-9%	9%	i	i	i
C=CCSc1nnc2c(n1)[nH]c1c(C)cccc12	-30%	11µM*	i	i	i
